High-throughput results deposited in PubChem by The Scripps Research Institute Molecular Screening Center.
Most compounds without a hit are left out; they make up all but 3.5% or so of the library.
MITF inh – MITF inhibitors, primary screen, biochemical, AlphaScreen, human; Microphthalmia-associated transcription factor (Homo sapiens), O75030; AlphaScreen MITF homodimerization, bead proximity signal; inhibition, % at 2.6 µM; actives 0.91% (n = 650,000); in the data active means inhibition above about 50%;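 further: 0% = vehicle wells with protein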
TEAD-YAP inh – TEAD-YAP interaction inhibition, primary screen, TEAD-YAP interaction inhibitor project, luminescence, HEK-TIYL cells. TEAD-Gal4/YAP UAS-luciferase luminescence. inhibition, % at 9.12 µM. actives 1.4% (n = 640,000); in the data active means inhibition above about 32%;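 further: 0% = median of test compound wells and 100% = reference inhibitor wells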
GPR151 ag – activators of human GPR151, primary screen, cell-based, PathHunter beta-arrestin, luminescence | G-protein coupled receptor 151 (Homo sapiens), Q8TDV0 | PathHunter beta-arrestin GPR151 cells | activation, % at 11.2 µM | actives 1% (n = 650,000) | AID 1508602, 2020; in the data active means activation above about 4.9%;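 further: 0% = median of compound wells and 100% = cells with positive control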
Target sequence (Q8TDV0 whole entry, looked up): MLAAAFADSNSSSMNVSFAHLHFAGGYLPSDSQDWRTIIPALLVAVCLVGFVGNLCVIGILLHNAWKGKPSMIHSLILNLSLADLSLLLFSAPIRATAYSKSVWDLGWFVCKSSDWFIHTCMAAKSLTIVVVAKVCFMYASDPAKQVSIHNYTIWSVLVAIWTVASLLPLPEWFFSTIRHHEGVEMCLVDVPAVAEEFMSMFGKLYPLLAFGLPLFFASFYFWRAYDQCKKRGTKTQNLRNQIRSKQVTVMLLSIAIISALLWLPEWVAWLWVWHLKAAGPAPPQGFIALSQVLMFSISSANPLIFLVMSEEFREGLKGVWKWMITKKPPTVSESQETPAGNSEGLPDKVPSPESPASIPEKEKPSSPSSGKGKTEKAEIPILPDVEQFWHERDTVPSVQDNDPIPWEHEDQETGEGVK
FBW7 act – FBW7 E3 ligase activators, primary screen, biochemical, AlphaScreen, human; actives 0.13% (n = 650,000); AlphaScreen FBW7–phospho-cyclin E peptide binding, activator screen; normalized activity (activation), % at 26.1 µM; in the data active means normalized activity above about 1.9%;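 further: purified mutant Fbw7 with reduced substrate affinity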
GPR151 conf act – GPR151 activators, triplicate retest, confirmation, cell-based, PathHunter beta-arrestin, luminescence; 6,700 tested, under 10 active; GPR151 PathHunter beta-arrestin cells, 90 min; % of EA-reagent control over plate median; shares compounds with GPR151 ag; activation, % at 11.2 µM; AID 1508609, 2020;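 active means mean percent activation across replicates above the confirmation screen cutoff of 4.91%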
GPR119 ag – GPR119 activators in beta-arrestin cells, counter-screen for GPR151 activator project, cell-based, PathHunter beta-arrestin, luminescence, triplicate; shares compounds with GPR151 ag; activation, % at 11.2 µM; 90 min; 0 = compound-well median, 100 = enzyme-acceptor control; actives 0.3% (n = 6,700); AID 1508611, 2020;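 active means mean percent activation in the counterscreen above 29.09%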;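 further: counterscreen on off-target GPR119 to flag nonselective hits from the GPR151 activator screen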
* hit, by the source's call; · = no result given; ! = not active in a repeat.

SMILES	MITF inh	TEAD-YAP inh	GPR151 ag	FBW7 act	GPR151 conf act	GPR119 ag
CCOc1cc(/C=N/NC(=O)c2cc(-c3ccc(C)o3)[nH]n2)ccc1O	15	21	7.0*	0	0	-8
O=C(c1ccc(Br)cc1)C1C2C(=O)C3OCC(O3)C12 (centres undefined)	-4	-23	8.0*	0	1	14
Cc1ccc(SC2CC(=O)N(c3ccccc3)C2=O)cc1 (centres undefined)	5	1	5.0*	0	-1	-12
Cc1cc(=O)[nH]c(SC(C)C(=O)Nc2cccc(Cl)c2)n1 (centres undefined)	-24	-14	8.7*	0	-1	-4
CCC(Sc1c[nH]c2ccccc12)C(=O)O (centres undefined)	-2	-5	5.5*	0	0	0
Cn1c(=O)c2c(nc(N3CCCCCC3)n2CCc2ccccc2)n(C)c1=O	-11	-7	5.0*	0	2	8
O=C1CCCC2=C1C(c1ccc(F)cc1)Nc1ccc(C(=O)c3ccccc3)cc1N2 (centres undefined)	12	22	-2	0	·	·
N#CC1=C(N)Oc2c(ccc3cccnc23)C1c1ccc(Br)cc1 (centres undefined)	12	17	-1	-1	·	·
COc1cc2c(cc1NC(=O)C/C(C)=N/NC=O)oc1ccccc12	15	-6	13*	0	0	0
O=C(NC(=S)Nc1ccccc1C(=O)O)c1cncc(Br)c1	17	6	-1	0	·	·
CC(C)Oc1ccc(C(=O)NC(=S)N2CCOCC2)cc1	2	-17	13*	0	1	15
CCOC(=O)N1CCN(C(=O)C(C)N(c2ccc(OCC)cc2)S(C)(=O)=O)CC1 (centres undefined)	-15	0	1	0	·	·
Cc1nc2c(c(=O)[nH]1)CN(C(=O)C1(c3cccc(F)c3)CCCC1)CC2	0	3	6.5*	0	0	5
Cc1ccc(NC(=O)C(=O)NCC(c2ccc3c(c2)OCO3)N2CCN(C)CC2)c(C)c1 (centres undefined)	1	-13	6.5*	0	0	-7
CCc1ccccc1N(CC(=O)Nc1ccccc1SC)S(C)(=O)=O	4	0	5.6*	0	0	-6
COc1ccc(C(N)C(=O)Nc2cc(F)c(-c3cn[nH]c3)cc2OCCN(C)C)cc1 (centres undefined)	-4	6	-1	0	·	·
Cc1ccc(C(=O)NCc2cccnc2)c(N2CCOCC2)n1	10	-2	0	1	·	·
COc1cccc(-n2cc(C(=O)Nc3ccccc3Cl)c3ccccc3c2=O)c1	6	9	-2	1	·	·
CC(=O)Oc1cccc(/C=C(\C#N)C(=O)Nc2ccc([N+](=O)[O-])cc2C)c1	13	12	6.3*	0	-1	-9
O=Cc1cc(Cl)ccc1OCC(=O)Nc1ccc(F)cc1	8	-57	11*	0	-1	3
COC(=O)c1ccc(NC(=O)CCS(=O)(=O)c2ccc(OC)cc2)cc1	-3	-5	5.0*	0	0	-1
Cc1ncc(CO)c(/C=N/NC(=S)Nc2cccc(Cl)c2)c1O	38	1	1	-1	·	·
CC1Cc2ccccc2N1C(=O)Nc1ccc(F)cc1 (centres undefined)	11	-7	5.5*	1	-1	-20
COc1ccccc1/C=N/NC(=O)c1ccc(NC(=O)c2ccc(F)cc2)cc1	21	0	1	0	·	·
COc1ccc(CCNC(=O)c2cc(-c3cccc(OC)c3)nc3ccccc23)cc1	0	9	-2	1	·	·
Cc1ncc(CO)c(CNc2ccc(F)cc2)c1O	-2	0	0	0	·	·
COC(=O)c1cc2sccc2n1CC(=O)Nc1c(F)c(F)cc(F)c1F	1	10	1	0	·	·
COc1cc(C2C(C(=O)N3CCCCC3)=C(C)NC3=C2C(=O)CCC3)ccc1OC(C)=O (centres undefined)	-11	-8	1	0	·	·
